Screening results (PubChem BioAssay)
The list is not random: actives were taken first. Their share in the collection is about 10%.
CtBP-E1A inh = qHTS Assay for Inhibitors of the CtBP/E1A Interaction; CtBP / adenovirus E1A interaction (AlphaScreen); AlphaScreen GST-E1A/His-CtBP binding, 1536-well; hits give low values; activity change, % (no concentration beside the values); hit rate 0.49% among 340,000; AID 651724, 2012; in the data active = activity change below about -65%; inconclusive = mostly about -30% to -63%; also: % is scaled to controls: 0 for no effect and ±100 for the full control effect
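GST-E1A and His-tagged CtBP (125 nM each as 5X stock) were preincubated with pin-transferred compound for 2 h at 37 °C in the dark, then glutathione donor and nickel acceptor beads were added for 1 h before AlphaScreen reading.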
G9a block = qHTS Assay for Inhibitors of Histone Lysine Methyltransferase G9a. Histone-lysine N-methyltransferase EHMT2 (Homo sapiens), Q96KQ7. G9a H3K9 monomethylation, AlphaScreen, 2 h. Potency, µM (doses to about 102 µM), for inactives: at the top dose activity, negative = inhibition, usual class: inhibitors. AID 504332, 2011. hit rate 8.8% among 350,000; also: potency is read from the fitted curve at half-maximal effect; % is scaled to controls: 0 for no effect and ±100 for the full control effect; nearly all actives have a fitted effect of over 75% in size
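Readings reflect AlphaScreen signal from monomethyl-H3K9 antibody detection. HMT at 20 nM; substrate b-H3K9 500 nM; cofactor SAM 20 uM; 2 h RT reaction; compounds tested as titrations in qHTS with 15 min preincubation.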
Six1-Eya2 blk = qHTS Assay for Inhibitors of the Six1/Eya2 Interaction; AlphaScreen GST-Six1/His-Eya2 binding, biochemical; hits give low values; activity change, % (no concentration beside the values); hit rate 0.56% among 360,000; AID 651725, 2012; in the data active = activity change below about -65%; inconclusive = mostly about -30% to -63%; also: % is scaled to controls: 0 for no effect and ±100 for the full control effect
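AlphaScreen with GST-Six1 and His-Eya2 (5X mix: 250 nM and 500 nM), glutathione donor and nickel acceptor beads; buffer 50 mM Tris pH 8.0, 300 mM NaCl, 1 mM TCEP; 1 h at 37 C in the dark.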
JMJD2A Tudor = qHTS Assay for Inhibitors of JMJD2A-Tudor Domain | Lysine-specific demethylase 4A (Homo sapiens), O75164 | AlphaScreen JMJD2A-Tudor / H3K4me3 peptide binding | Potency, µM (top dose mostly 114 µM), for inactives: top-dose activity change, negative = inhibition, actives largely listed as inhibitors | hit rate 4.4% among 390,000 | AID 504339, 2011; also: potency is read from the fitted curve at half-maximal effect; % is scaled to controls: 0 for no effect and ±100 for the full control effect; nearly all actives have a fitted effect of over 50% in size
Target sequence (O75164 whole entry, looked up, the tested form may be a part): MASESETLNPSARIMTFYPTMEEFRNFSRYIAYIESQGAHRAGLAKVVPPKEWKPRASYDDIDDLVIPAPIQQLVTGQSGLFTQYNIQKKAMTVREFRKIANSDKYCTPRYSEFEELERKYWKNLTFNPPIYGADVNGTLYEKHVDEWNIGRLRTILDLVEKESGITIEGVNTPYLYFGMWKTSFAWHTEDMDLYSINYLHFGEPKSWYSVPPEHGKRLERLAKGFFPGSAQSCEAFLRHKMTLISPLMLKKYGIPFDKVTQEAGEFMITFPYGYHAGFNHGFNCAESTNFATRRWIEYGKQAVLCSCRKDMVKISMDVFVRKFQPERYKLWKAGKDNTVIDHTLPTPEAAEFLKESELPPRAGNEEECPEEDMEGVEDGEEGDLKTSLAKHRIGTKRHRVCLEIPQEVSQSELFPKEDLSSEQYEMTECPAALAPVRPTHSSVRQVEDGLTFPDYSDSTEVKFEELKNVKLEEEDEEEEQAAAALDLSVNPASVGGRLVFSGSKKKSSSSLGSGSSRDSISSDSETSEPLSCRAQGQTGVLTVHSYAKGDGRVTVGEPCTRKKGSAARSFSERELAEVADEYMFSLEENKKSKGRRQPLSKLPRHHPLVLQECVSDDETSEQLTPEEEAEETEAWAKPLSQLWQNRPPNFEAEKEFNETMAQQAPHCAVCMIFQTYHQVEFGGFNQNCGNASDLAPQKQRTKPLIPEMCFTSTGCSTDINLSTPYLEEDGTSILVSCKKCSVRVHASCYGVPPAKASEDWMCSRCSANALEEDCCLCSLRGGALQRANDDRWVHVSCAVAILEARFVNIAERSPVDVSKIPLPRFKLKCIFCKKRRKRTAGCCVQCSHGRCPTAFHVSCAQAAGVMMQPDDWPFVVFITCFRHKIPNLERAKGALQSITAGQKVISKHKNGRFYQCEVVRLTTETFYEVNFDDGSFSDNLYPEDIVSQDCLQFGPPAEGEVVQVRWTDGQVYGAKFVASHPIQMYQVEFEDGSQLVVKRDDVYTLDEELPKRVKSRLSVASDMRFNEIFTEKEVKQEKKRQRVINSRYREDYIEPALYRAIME
HP1b chromo inh = HTS for Inhibitors of HP1-beta Chromodomain Interactions with Methylated Histone Tails; Chromobox protein homolog 1 (Homo sapiens), P83916; AlphaScreen HP1-beta / biotin-H3K9me3 peptide binding; Potency, µM (series often up to 114 µM), for inactives: at the top dose activity change, negative = inhibition, most hits filed as inhibitors; hit rate 0.56% among 390,000; also: potency is read from the fitted curve at half-maximal effect; nearly all actives have a fitted effect of over 70% in size
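AlphaScreen: HP1-beta (50 nM) preformed 30 min with biotin-H3(1-18)K9me3 peptide (50 nM) in PBS pH 7.4, 0.01% Tween-20. Compound added for 30 min at RT, then streptavidin donor/nickel chelate acceptor beads (10 ug/mL) for 30 min.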
BAZ2B block = qHTS Assay for Inhibitors of BAZ2B. Bromodomain adjacent to zinc finger domain protein 2B (Homo sapiens), Q9UIF8. AlphaScreen BAZ2B-H3K14Ac peptide displacement. Potency, µM (series often up to 114 µM), inactives show at the top dose activity change, negative = inhibition, most hits filed as inhibitors. hit rate 4.4% among 360,000. AID 504333, 2011; also: potency is read from the fitted curve at half-maximal effect; % is scaled to controls: 0 for no effect and ±100 for the full control effect; nearly all actives have a fitted effect of over 60% in size
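AlphaScreen luminescence quantifies BAZ2B engagement of H3K14Ac peptide; the protein and biotinylated peptide are both at 50 nM final, buffer PBS pH 7.4 with 0.01% Tween-20, all steps at room temperature.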
Active calls of the source: *; ? = inconclusive; . = no result shown; [ ] = remark or other dose. Unless noted, calls follow the shape of the dose curve; as a rule, active = well fitted inhibition curve with a large enough effect; inconclusive = small, poorly fitted or top-dose-only effect; inactive = no such curve, though single readings can be large or run the other way.

SMILES	CtBP-E1A inh	G9a block	Six1-Eya2 blk	JMJD2A Tudor	HP1b chromo inh	BAZ2B block
Cc1ccc(NC(=O)CSCC(=O)Nc2ccc(N3CCOCC3)c(Cl)c2)cc1	0	1%[12.7 µM]	-4	-23%	13%	47%
CC(=O)Nc1ccc2c(c1)C(=Nc1ccccc1)c1ccccc1-2	-27	.	-18	35µM*	-26%[57 µM]	.
Cc1noc(NS(=O)(=O)c2ccc(N/C=C\C(=O)c3ccc(F)cc3)cc2)c1C	3	.	-13	-20%[57.1 µM]	0%	?
CCn1ccc2c(OCC(=O)NCc3ccc(C)cc3)cccc2c1=O	.	-4%[59 µM]	.	-13%	9%	-3%
Cc1cc(C)n2[nH]c(=O)c(N=Nc3ccccc3)c2n1	0	7.9µM*	6	?	-2%	?
CC(C)(C)OC(=O)N1CCC(c2c(C(=O)Nc3ccc4c(c3)OCCO4)cnn2-c2ccccc2)CC1	.	?	.	-33%	6%	-8%[57.1 µM]
COc1ccc(C(=O)NCCS(=O)(=O)NCc2ccc3c(c2)OCO3)cc1	0	8%[0.501 µM]	-10	-10%	9%	11%
O=c1[nH]c(-c2ccncc2)nc2ccccc12	-8	8.9µM*	0	?	?	-8%
CCOc1ccc(NC(=O)Cn2cc(S(=O)(=O)NC)c(S(=O)(=O)NC)c2)cc1	.	-23%[59 µM]	.	-17%	0%	-17%
O=C(c1cccc(Cl)c1)N1CCN(Cc2ccncc2)CC1	-1	35µM*	4	?	?	50µM*
Cc1ccccc1Nc1nc(N)nc(COC(=O)c2c(C)noc2C)n1	3	.	-1	-8%	21%[57 µM]	.
O=C(OCC12CC3CC(CC(C3)C1)C2)c1ccc(NCc2cc(O)ccc2O)cc1	-5	.	-15	50µM*	16µM*	.
C/C(=N\Nc1cccc(Cl)c1)C1(C)N(O)C(C)(C)C(c2ccco2)=[N+]1[O-] (centres undefined)	.	45µM*	-1	-27%	28%	-34%
Cc1oc(C(=O)O)cc1CSCc1cc(C(=O)O)c(C)o1	7	14µM*	-12	89µM*	11%	-6%
C=CCOc1ccc(/C=C2\SC(=Nc3cccnc3)NC2=O)cc1	-5	.	-7	-17%	28%	-28%
Cc1ccc(C2NC(=O)NC3=C2CCc2ccccc23)cc1 (centres undefined)	-5	10µM*	-1	-16%	23%	-16%
CC(C)(C)Cc1nnc(NC(=O)CN2C(=O)c3ccccc3C2=O)s1	0	35µM*	0	-1%	?	-26%
O=C(c1noc2c1CCCC2)N1CCN(c2ccc(F)cc2)CC1	2	0%[2.33 µM]	-1	-21%	2%	2%
COc1ccc(CC(=O)NCc2nnc(SCc3ccc(C)cc3)n2C)cc1	-4	8%	3	-20%	18%	-4%
COC(=O)CSc1nc(-c2ccccc2)cc(-c2ccco2)c1C#N	20	8%[0.501 µM]	20	?	9%	71µM*
Cc1ccc(-c2nc(CSCC(=O)N3CCN(c4ccccn4)CC3)c(C)o2)cc1	-1	?	5	-34%	22%	-35%
COc1ccc2[nH]c(=O)c(CN(C3CCCCC3)C(c3nnnn3Cc3ccco3)C(C)C)cc2c1 (centres undefined)	0	22µM*	-21	?	?	-9%
CCOC(=O)Cc1ccc(NC(=O)N2CCC(CN3CCC(C)CC3)CC2)cc1	.	-17%[59 µM]	.	-31%	3%	4%
COc1ccc(-n2c(Cn3nnc4ccccc43)n[nH]c2=S)cc1	18	8.9µM*	4	18µM*	34%	1%
CC(Sc1nnc(-c2cccnc2)n1N)C(=O)N1CCOCC1 (centres undefined)	-12	-1%	-1	-5%	13%	12%
SMILES	CtBP-E1A inh	G9a block	Six1-Eya2 blk	JMJD2A Tudor	HP1b chromo inh	BAZ2B block
CSCC[C@H](NC(=O)[C@@H]1Cc2ccccc2CN1)C(=O)NC1CCCC1	7	.	4	0%	20%	-20%
N#Cc1c(/N=C/c2ccco2)oc(-c2ccccc2)c1-c1ccccc1	7	?	10	28µM*	-59%	-3%
O=C(CN1C(=O)NC2(CCCCC2)C1=O)Nc1cc(C(F)(F)F)ccc1N1CCOCC1	4	50µM*	11	-3%	47%	3%
Cc1cc(N2C(=O)C(O)=C(C(=O)c3cc4ccccc4o3)C2c2cccs2)no1 (centres undefined)	-8	35µM*	-12	?	-2%[57 µM]	?
CCCn1c(/C=C/c2ccco2)nc2ccccc21	-8	8.9µM*	-10	-24%	15%	9%
COc1ccccc1NC(=O)CCC(=O)Nc1ccccc1OC	-9	6%[59 µM]	4	-3%	15%	8%
CC1CCCN(c2nc3c(-c4ccc(Cl)cc4)nnn3c3ccccc23)C1 (centres undefined)	.	7%[59 µM]	.	0%	58%	8%
c1ccc(-c2nn3c(Cn4cnc5ccccc54)nnc3s2)cc1	-3	1.3µM*	1	-32%	?	-28%
O=C(CCS(=O)CCC(=O)NCc1ccccc1)NCc1ccccc1	4	50µM*	0	-4%	40%	-38%
